# Results as given in PubChem BioAssay (NCATS).
# Records with an inconclusive call do not appear. Where a call stands in place of a potency, no number is given. Some structures have more than one record in an assay (separate samples or runs), and their calls can disagree. Active and inactive are the calls of the source. Unless noted, calls come from the whole dose curve; as a rule, active = well fitted curve in the direction sought with a large enough effect; inconclusive = small, poorly fitted or top-dose-only effect, or another doubt; inactive = no such curve, though single readings can be large; an effect the other way counts as inactive or inconclusive.
# Experiments:
# [1] = target: Nuclear receptor subfamily 1 group I member 3 (Homo sapiens) (UniProt Q14994); assay: Primary qHTS for antagonist of constitutive androstane receptor (CAR) against the NCATS DSHEA and TCM libraries (AID 1794836); note: potency is the fitted concentration of half-maximal effect
# Procedure, shortened: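 HepG2 cells stably carrying hCAR and a CYP2B6 luciferase reporter (2,500 cells/well) attached for 5 h, then received compounds with 48 uM CITCO for 24 h at 37C. ONE-Glo luminescence read antagonism; CellTiter-Fluor (405/540 nm) gave viability.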
# [2] = Viability counterscreen for antagonist of constitutive androstane receptor (CAR) against the NCATS DSHEA and TCM libraries (AID 1794837);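 note: compound exposure lasted 24 h before viability reading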
# Procedure, shortened: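 Cell viability, CellTiter-Fluor, Ex/Em 405/540 nm, 1 h at 37C. HepG2-CYP2B6-hCAR, 2,500 cells/well; cpds + CITCO 48 uM final (antagonist mode), 24 h, 37C/5% CO2.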
# [3] = Viability counterscreen for agonist of constitutive androstane receptor (CAR) against the NCATS DSHEA and TCM libraries (AID 1794838);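 note: HepG2 cells with CYP2B6 reporter and hCAR plus 0.75 µM PK11195 antagonist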
# Procedure, shortened: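 Viability by CellTiter-Fluor fluorescence, 405/540 nm, after 1 h at 37C. HepG2-CYP2B6-hCAR cells were exposed 24 h to test substances in presence of 0.75 uM PK11195 (final).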
# [4] = HepG2 viability counterscreen (readout 2: ATP content) against the NCATS DSHEA and TCM libraries (AID 1794840)
# Procedure, shortened: (§1)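 1,000 HepG2 cells/well, 4 h attach; compounds ~24 h, 37C/5% CO2. Readout 1: GF-AFC 25 uM final, 30 min, fluorescence 380/510 nm. Readout 2: CellTiter-Glo, 30 min RT, luminescence.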
# [5] = HepG2 viability counterscreen (readout 1: protease activity) against the NCATS DSHEA and TCM libraries (AID 1794841);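 note: cells exposed to compounds for about 24 h before the protease read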
# Procedure, shortened: as §1
# [6] = target: Cytochrome P450 3A4 (Homo sapiens) (UniProt P08684); assay: qHTS for inhibitors of CYP3A4 against the NCATS DSHEA and TCM libraries (AID 1919971); note: potency is the fitted concentration of half-maximal effect
# Procedure, shortened: (§2)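 Concentration-response screening with isoform-matched pro-luciferin substrates. The CYP reaction was initiated by NADPH regenerating solution and ran 30-45 min in darkness at room temperature.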
# [7] = target: Cytochrome P450 2D6 (Homo sapiens) (UniProt P10635); assay: qHTS for inhibitors of CYP2D6 against the NCATS DSHEA and TCM libraries (AID 1919972)
# Procedure, shortened: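 CYP2D6 enzyme with pro-luciferin substrate in manufacturer buffer (typically 100 mM KPO4), preincubated 15 min RT with substances (most at 19.5 nM upward); NADPH regeneration system (1x) started 30–45 min RT reaction; P450-Glo luminescence read after 30 min; quinidine as intraplate control.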
# [8] = target: Cytochrome P450 2C9 (Homo sapiens) (UniProt P11712); assay: qHTS for inhibitors of CYP2C9 against the NCATS DSHEA and TCM libraries (AID 1919973);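 note: luminogenic pro-luciferin CYP2C9 substrate turned into luciferin with NADPH regeneration; series mostly up to about 34 µM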
# Procedure, shortened: as §2
# [9] = KB-3-1 P-gp reporter qHTS against the NCATS DSHEA and TCM libraries (AID 1919975)
# Procedure, shortened: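 CellTiter-Glo luminescence viability readout; KB-3-1 parental cells, 500/well, attached ~4 h, then compound for ~72 h, 37C, 5% CO2. Bortezomib intraplate control.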
# [10] = KB-8-5-11 P-gp reporter qHTS against the NCATS DSHEA and TCM libraries (AID 1919977)
# Procedure, shortened: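 CellTiter-Glo luminescence after ~72 h exposure at 37C gave viability of KB-8-5-11 cells, the P-gp-overexpressing subline. Substances were titrated; colchicine was omitted from assay medium.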
# [11] = qHTS Counterscreen for compound interference against the NCATS DSHEA and TCM libraries (AID 1919978); conditions: firefly luciferase detection reagent interference, luminescence;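 note: compounds preincubated with 1 µM D-luciferin or buffer before detection reagent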
# Procedure, shortened: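 Luminescence counterscreen for detection-kit interference: compounds at 19.5 nM–39.8 uM final, 15 min RT with 1 uM D-luciferin or buffer only; detection reagent added, 30 min RT, then read.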
# [12] = Dual reporter qHTS for agonist of Pregnane X Receptor (hPXR) against the NCATS DSHEA and TCM libraries: Fluorescence readout (AID 1920058)
# Procedure, shortened: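 Cells were plated at 2000 per well and allowed to attach for 5 h. Test substances were pinned in and incubated roughly 24 h. CellTiter-Fluor was then added and fluorescence measured after 1 h.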
# [13] = target: Nuclear receptor subfamily 1 group I member 2 (Homo sapiens) (UniProt O75469); assay: Dual reporter qHTS for antagonist of Pregnane X Receptor (hPXR) against the NCATS DSHEA and TCM libraries: Luminescence Readout (AID 1920060);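 note: HepG2 cells carrying hPXR luciferase reporter stimulated with rifampicin at 2 µM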
# Procedure, shortened: (§3)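 HepG2 hPXR-Luc, 2000 cells/well, charcoal-stripped FBS medium; 5 h attach; RIF 2 uM final; 24 h 37C/5% CO2; CellTiter-Fluor 1 h, fluor 405/540; ONE-Glo 30 min RT, lum.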
# [14] = Dual reporter qHTS for antagonist of Pregnane X Receptor (hPXR) against the NCATS DSHEA and TCM libraries: Fluorescence Readout (AID 1920061)
# Procedure, shortened: as §3
# [15] = qHTS for differential inhibitors of proliferation of Plasmodium falciparum line 3D7 (AID 1876); note: potency is the fitted concentration of half-maximal effect
# [16] = Validation screen for inhibitors of Lassa infection (AID 463096; calls by dose curve)
# [17] = Quantitative high throughput screen for delayed death inhibitors of the malarial parasite plastid, 96 hour incubation (AID 488745); note: potency is the fitted concentration of half-maximal effect; nearly all actives have a fitted effect of over 70% in size
# Procedure, shortened: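 Readout is firefly luciferase luminescence from an integrated reporter in P. falciparum; lower signal marks inhibited growth. Cultures at 2% hematocrit and 0.1% parasitemia were treated with compound across two generations (96 h, 37 C, 5% CO2).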
# [18] = target: Glutathione peroxidase 1 (Homo sapiens) (UniProt P07203); assay: Primary qHTS Assay for Inhibitors of Recombinant Selenoprotein Glutathione Peroxidase 1 (GPX1) (AID 1845191); note: nearly all actives have a fitted effect of over 65% in size
# Procedure, shortened: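 GPX1 10 nM, GR 100 nM, GSH 1 mM, NADPH 0.5 mM, CHP 0.5 mM (final). 30-min cpd preincubation, RT. Ex340/Em450 read t=0, t=15 min.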
# [19] = target: Cytochrome P450 3A4 (Homo sapiens) (UniProt P08684); assay: qHTS Assay for Inhibitors and Substrates of Cytochrome P450 3A4 (AID 884); note: potency is the fitted concentration of half-maximal effect; nearly all actives have a fitted effect of over 50% in size
# Procedure, shortened: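 Luminescent readout of luciferin produced by CYP3A4 (20 nM) dealkylation of Luciferin-PPXE, 25 uM (its KM). NADPH-driven reaction ran 60 min at RT after 10 min compound preincubation; data scaled to 57 uM ketoconazole as 100% inhibition.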
# [20] = target: Cytochrome P450 3A4 (Homo sapiens) (UniProt P08684); assay: qHTS Assay for Activators of Cytochrome P450 3A4 (AID 885); note: nearly all actives have a fitted effect of over 65% in size
# Procedure, shortened: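 Activators are scored by enhanced luminescence from CYP3A4 conversion of luciferin-PPXE (25uM, equal to KM) to luciferin, after 60 min at RT with an NADPH-regenerating system.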
# [21] = target: Alpha-galactosidase (Coffea arabica) (UniProt Q42656); assay: Counterscreen for Glucocerebrosidase Inhibitors: qHTS Assay for Coffee Bean alpha-Galactosidase at pH 4.5 (AID 957); note: series mostly up to about 77 µM
# Procedure, shortened: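 Enzyme is added first (2 nM final), then compounds titrated from 0.7 nM to 77 uM, then 80 uM 4-methylumbelliferyl alpha-D-galactopyranoside; after 20 min at room temperature a pH 10 NaOH/glycine stop precedes fluorescence reading at 365/440 nm.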
# [22] = qHTS for differential inhibitors of proliferation of Plasmodium falciparum line W2 (AID 1883); conditions: Potency: Plasmodium falciparum W2 proliferation inhibition;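 note: potency is the fitted concentration of half-maximal effect; parasites grown with compound for 72 h before lysis and staining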
# [23] = qHTS for differential inhibitors of proliferation of Plasmodium falciparum line HB3 (AID 1886); conditions: Potency: Plasmodium falciparum HB3 proliferation inhibition;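 note: potency is the fitted concentration of half-maximal effect; parasites grown with compound for 72 h before SYBR Green readout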
# [24] = target: M-phase phosphoprotein 8 (Homo sapiens) (UniProt Q99549); assay: qHTS Validation Assay for Inhibitors for MPP8 Chromodomain Interactions with Methylated Histone Tails (AID 488949); note: nearly all actives have a fitted effect of over 55% in size; note: potency is the fitted concentration of half-maximal effect
# Procedure, shortened: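 AlphaScreen read-out: streptavidin donor and nickel chelate acceptor beads (final 10 ug/mL), 30 min in the dark at RT. Complex of 50 nM MPP8 and 50 nM b-H3(1-18)K9me3 peptide had been exposed to compounds for 30 min beforehand.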
# [25] = target: Chromobox protein homolog 1 (Homo sapiens) (UniProt P83916); assay: qHTS Validation Assay for Inhibitors of HP1-beta Chromodomain Interactions with Methylated Histone Tails (AID 488953); note: potency is the fitted concentration of half-maximal effect; nearly all actives have a fitted effect of over 50% in size
# Procedure, shortened: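 Disruption of preformed HP1-beta:H3K9me3 peptide complexes (both 50 nM, PBS pH 7.4 with 0.01% Tween-20) is measured by AlphaScreen after 30 min compound exposure at room temperature, using streptavidin donor and nickel chelate acceptor beads at 10 ug/mL final.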
# [26] = Validation screen for small molecules that induce genotoxicity in human embryonic kidney (HEK293T) cells expressing luciferase-tagged ELG1 (AID 493106)
# Procedure, shortened: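 Cells were dispensed at 2,000 per well, then 23 nL compound or DMSO was pinned in. After 16 hr at 37 °C and 5% CO2, ONE-Glo reagent was added. Luciferase activity was measured following 30 min at room temperature.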
# [27] = target: ATPase family AAA domain-containing protein 5 (Homo sapiens) (UniProt Q96QE3); assay: Validation screen for small molecules that inhibit ELG1-dependent DNA repair in human embryonic kidney (HEK293T) cells expressing luciferase-tagged ELG1 (AID 493107); note: potency is the fitted concentration of half-maximal effect; nearly all actives have a fitted effect of over 70% in size
# Procedure, shortened: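 Cells are dispensed in 1536-well format, then 5-fluorouridine and compound are pinned in. After a 16 hr incubation at 37 °C and 5% CO2, ONE-Glo is added and luciferase measured on a CCD imager.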
# [28] = Inducers of the Endoplasmic Reticulum Stress Response (ERSR) in human glioma: Validation (AID 504836)
# Procedure, shortened: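 Stably transfected U87-MG human glioma cells carrying a GRP78-based luminescent sensor were seeded at 1000 cells/well, pin-dosed with compounds and incubated 16 h. Luciferase reagent was then added, and end-point luminescence was read after 10 min at room temperature.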
# [29] = target: Arylsulfatase A (Homo sapiens) (UniProt P15289); assay: qHTS screen for enhancers of Arylsulfatase A (ASA1): LOPAC Validation Assay (AID 720538)
# Procedure, shortened: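 Read-out: fluorescence at Ex=525/Em=598 nm after 1N NaOH final stop. Patient fibroblasts carrying ASA-I179S had 48h compound exposure, then 14h room-temperature pNCS hydrolysis (0.5mM final) in lysis buffer. Signal increase = enhanced activity.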
# [30] = target: Phospholipid hydroperoxide glutathione peroxidase GPX4 (Homo sapiens) (UniProt P36969); assay: Primary qHTS Assay for Inhibitors of Recombinant Selenoprotein Glutathione Peroxidase 4 (GPX4) (AID 1845192); note: series mostly up to about 50 µM; nearly all actives have a fitted effect of over 65% in size
# Procedure, shortened: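 qHTS, GR-coupled: GPX4 200 nM + cpd 30 min RT → GSH 1 mM, NADPH 0.5 mM, GR 100 nM → CHP 0.5 mM start; fluor 340/450 at t0 and t15 min; no-enzyme wells as control.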
# [31] = qHTS drug screen for cell cycle checkpoint inhibitors in PARPi-resistant BRCA-mutant ovarian cancer cell lines. (AID 1963452; calls by dose curve); conditions: PEO1/OlaR viability, CellTiter-Glo luminescence, 96 h, stronger effect = lower value
# Procedure, shortened: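 PEO1, PEO4 and PEO1/OlaR ovarian cancer cells, 600 per well, exposed 96 h at 37C to a dilution series. Viability read by CellTiter-Glo luminescence, normalized to DMSO and empty wells; activity summarized as Z-AUC.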
# Glutathione peroxidase 1 (Homo sapiens), sequence (P07203 whole entry, looked up): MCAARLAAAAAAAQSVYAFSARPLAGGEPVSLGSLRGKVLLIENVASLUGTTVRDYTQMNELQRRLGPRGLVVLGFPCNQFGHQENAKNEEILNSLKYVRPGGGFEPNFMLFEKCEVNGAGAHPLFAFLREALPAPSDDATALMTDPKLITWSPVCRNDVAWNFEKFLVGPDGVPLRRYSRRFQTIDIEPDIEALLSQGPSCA
# Cytochrome P450 3A4 (Homo sapiens), sequence (P08684 whole entry, looked up, canonical isoform): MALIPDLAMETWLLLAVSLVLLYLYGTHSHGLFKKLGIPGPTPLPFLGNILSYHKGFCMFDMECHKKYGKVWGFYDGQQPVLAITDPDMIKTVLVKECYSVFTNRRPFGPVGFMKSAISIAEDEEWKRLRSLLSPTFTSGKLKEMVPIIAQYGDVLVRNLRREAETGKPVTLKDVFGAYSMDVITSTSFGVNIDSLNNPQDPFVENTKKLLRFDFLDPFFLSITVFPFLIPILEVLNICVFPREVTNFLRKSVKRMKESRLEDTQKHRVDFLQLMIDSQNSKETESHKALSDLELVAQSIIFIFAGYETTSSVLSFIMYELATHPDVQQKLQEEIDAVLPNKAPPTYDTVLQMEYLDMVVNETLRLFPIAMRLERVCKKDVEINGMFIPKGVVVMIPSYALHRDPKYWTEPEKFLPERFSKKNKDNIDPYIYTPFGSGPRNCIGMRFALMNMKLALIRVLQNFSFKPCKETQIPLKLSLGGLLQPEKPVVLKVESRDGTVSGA
# M-phase phosphoprotein 8 (Homo sapiens), sequence (Q99549 whole entry, looked up): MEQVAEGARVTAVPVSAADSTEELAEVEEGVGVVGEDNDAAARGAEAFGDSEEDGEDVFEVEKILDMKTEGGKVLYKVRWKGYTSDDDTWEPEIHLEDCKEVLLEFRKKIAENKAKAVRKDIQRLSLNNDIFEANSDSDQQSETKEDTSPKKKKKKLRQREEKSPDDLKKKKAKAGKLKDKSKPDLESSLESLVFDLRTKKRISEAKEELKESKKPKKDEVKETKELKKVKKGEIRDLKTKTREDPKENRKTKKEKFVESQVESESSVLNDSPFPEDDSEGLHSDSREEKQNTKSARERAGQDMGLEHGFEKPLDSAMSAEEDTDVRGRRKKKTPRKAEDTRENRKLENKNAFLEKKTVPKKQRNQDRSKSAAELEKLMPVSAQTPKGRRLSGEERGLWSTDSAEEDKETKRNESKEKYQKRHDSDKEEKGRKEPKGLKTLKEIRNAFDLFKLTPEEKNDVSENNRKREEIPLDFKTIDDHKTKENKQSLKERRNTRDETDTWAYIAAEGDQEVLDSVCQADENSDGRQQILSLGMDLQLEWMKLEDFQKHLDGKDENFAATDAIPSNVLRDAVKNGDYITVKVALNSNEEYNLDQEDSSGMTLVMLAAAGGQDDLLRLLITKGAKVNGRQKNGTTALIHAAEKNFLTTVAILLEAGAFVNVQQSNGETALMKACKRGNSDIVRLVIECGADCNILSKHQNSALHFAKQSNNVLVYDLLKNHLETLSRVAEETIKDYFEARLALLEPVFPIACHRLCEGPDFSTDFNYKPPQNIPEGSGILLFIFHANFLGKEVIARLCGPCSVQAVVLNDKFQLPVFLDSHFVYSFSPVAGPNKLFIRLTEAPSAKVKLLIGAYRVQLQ
# Arylsulfatase A (Homo sapiens), sequence (P15289 whole entry, looked up): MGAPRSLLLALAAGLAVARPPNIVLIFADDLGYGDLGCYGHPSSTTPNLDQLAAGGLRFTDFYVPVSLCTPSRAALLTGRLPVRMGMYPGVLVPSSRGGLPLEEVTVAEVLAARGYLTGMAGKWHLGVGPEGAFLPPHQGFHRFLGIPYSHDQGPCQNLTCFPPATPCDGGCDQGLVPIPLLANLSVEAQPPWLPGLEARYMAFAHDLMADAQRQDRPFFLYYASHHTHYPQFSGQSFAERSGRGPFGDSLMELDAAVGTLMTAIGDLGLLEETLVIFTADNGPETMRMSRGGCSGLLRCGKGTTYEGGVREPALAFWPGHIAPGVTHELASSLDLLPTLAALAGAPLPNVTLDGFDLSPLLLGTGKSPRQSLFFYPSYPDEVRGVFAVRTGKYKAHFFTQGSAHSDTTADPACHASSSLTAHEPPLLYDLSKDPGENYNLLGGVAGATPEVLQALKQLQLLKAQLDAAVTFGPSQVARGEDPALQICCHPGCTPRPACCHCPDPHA
# Cytochrome P450 2D6 (Homo sapiens), sequence (P10635 whole entry, looked up): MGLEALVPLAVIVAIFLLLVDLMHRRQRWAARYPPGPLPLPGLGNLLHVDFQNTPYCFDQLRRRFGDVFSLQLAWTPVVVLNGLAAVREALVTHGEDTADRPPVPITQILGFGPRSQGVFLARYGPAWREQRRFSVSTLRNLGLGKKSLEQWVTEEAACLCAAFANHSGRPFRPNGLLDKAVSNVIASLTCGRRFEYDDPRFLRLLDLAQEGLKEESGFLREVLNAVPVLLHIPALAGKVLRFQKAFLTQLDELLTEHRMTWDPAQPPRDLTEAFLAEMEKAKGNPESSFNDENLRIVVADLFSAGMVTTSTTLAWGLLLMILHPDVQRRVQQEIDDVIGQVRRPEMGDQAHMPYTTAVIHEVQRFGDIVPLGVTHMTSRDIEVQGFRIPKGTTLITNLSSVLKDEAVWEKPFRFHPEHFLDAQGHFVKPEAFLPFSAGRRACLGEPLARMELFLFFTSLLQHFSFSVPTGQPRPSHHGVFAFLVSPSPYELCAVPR
# Phospholipid hydroperoxide glutathione peroxidase GPX4 (Homo sapiens), sequence (P36969 whole entry, looked up): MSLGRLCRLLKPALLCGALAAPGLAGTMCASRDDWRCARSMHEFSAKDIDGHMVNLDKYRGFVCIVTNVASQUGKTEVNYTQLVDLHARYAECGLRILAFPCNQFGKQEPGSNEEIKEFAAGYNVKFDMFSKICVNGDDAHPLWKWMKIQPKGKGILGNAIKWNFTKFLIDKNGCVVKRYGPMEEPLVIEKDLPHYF
# ATPase family AAA domain-containing protein 5 (Homo sapiens), sequence (Q96QE3 whole entry, looked up, the tested form may be a part): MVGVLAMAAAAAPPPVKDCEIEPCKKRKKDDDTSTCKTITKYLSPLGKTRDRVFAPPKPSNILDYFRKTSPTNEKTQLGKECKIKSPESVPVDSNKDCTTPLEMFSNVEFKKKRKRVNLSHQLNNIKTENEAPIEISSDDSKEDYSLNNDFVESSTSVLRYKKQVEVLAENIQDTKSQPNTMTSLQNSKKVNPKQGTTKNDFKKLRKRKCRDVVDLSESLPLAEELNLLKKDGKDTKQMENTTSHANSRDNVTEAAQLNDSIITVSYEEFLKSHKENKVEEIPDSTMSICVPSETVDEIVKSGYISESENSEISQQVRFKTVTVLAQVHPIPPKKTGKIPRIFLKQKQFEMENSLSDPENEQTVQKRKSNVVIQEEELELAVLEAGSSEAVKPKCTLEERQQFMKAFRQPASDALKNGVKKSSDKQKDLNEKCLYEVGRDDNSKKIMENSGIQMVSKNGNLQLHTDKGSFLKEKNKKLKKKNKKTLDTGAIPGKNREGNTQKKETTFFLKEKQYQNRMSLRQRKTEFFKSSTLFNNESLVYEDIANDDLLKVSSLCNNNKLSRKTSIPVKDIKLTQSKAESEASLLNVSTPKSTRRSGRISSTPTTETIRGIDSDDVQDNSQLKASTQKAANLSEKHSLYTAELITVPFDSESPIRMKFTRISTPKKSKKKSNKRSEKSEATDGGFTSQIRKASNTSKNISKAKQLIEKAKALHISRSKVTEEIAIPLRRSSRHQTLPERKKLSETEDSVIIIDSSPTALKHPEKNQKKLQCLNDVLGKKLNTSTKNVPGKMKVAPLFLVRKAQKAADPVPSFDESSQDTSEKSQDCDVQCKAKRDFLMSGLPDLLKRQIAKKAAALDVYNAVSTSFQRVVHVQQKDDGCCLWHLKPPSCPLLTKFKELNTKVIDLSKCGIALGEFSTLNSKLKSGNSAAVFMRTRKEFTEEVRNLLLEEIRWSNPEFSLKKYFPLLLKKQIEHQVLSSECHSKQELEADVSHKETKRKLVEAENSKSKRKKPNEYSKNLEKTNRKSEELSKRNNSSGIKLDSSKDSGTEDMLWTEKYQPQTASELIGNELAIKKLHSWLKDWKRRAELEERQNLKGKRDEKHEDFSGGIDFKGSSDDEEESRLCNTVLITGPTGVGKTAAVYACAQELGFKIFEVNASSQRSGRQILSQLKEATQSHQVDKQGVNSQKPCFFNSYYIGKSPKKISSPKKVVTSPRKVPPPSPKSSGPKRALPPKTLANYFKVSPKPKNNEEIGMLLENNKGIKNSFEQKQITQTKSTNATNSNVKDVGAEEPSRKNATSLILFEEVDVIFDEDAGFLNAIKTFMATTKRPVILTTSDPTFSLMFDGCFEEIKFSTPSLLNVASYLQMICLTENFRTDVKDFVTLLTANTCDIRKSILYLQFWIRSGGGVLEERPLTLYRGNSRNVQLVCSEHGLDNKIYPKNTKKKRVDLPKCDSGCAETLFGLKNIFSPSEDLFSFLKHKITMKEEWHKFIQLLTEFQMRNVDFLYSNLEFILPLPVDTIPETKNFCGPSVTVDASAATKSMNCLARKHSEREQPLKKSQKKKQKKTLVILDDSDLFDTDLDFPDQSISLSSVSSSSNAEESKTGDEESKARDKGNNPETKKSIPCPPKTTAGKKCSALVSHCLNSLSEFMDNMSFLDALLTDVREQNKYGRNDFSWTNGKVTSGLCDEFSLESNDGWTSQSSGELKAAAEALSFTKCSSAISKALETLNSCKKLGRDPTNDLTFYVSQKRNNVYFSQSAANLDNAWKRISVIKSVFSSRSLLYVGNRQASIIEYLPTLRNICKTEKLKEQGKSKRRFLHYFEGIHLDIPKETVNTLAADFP
# Nuclear receptor subfamily 1 group I member 2 (Homo sapiens), sequence (O75469 whole entry, looked up): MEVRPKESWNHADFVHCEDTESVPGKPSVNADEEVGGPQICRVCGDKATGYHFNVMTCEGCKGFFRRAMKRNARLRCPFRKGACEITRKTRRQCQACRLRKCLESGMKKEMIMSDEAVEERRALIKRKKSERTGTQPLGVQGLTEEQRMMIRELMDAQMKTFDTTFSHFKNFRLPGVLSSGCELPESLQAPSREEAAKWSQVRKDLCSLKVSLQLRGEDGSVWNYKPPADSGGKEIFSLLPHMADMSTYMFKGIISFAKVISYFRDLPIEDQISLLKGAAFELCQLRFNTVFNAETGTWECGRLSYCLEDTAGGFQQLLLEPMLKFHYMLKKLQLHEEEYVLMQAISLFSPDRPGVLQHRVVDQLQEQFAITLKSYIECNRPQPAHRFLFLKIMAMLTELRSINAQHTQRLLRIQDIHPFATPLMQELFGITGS
structure (smiles),measurement,setting,value
C=C[C@H]1CN2CC[C@@]3(C(=O)Nc4ccccc43)[C@@H]2C[C@@H]1/C(=C\OC)C(=O)OC,Potency,[1],3.98 µM (active)
same,outcome,[2],inactive
same,outcome,[3],inactive
same,outcome,[4],inactive
same,outcome,[5],inactive
same,Potency,[6],12.6 µM (active)
same,Potency,[7],inactive
same,Potency,[8],inactive
same,outcome,[9],inactive
same,Potency,[10],inactive
same,max response,[11],-1.45% (inactive)
same,outcome,[12],inactive
same,outcome,[13],inactive
same,outcome,[14],inactive
CC(=O)O[C@H]1C[C@@H]2CCC3C(CC[C@@]4(C)[C@H]3C[C@H]([N+]3(C)CCCCC3)[C@@H]4OC(C)=O)[C@@]2(C)C[C@@H]1[N+]1(C)CCCCC1 (some centres not stated),Potency,[15],11.2 µM (active)
same,Potency,[16],inactive
same,Potency,[17],13.1 µM (active)
CC1(C)CC[C@]2(C(=O)O)CC[C@]3(C)C(=CCC4[C@@]5(C)CC[C@@H](O)C(C)(C)C5CC[C@]43C)C2C1 (some centres not stated),Potency,[10],inactive
Cc1ccc(C(C)C)cc1,Potency,[10],inactive
CCC(/C=C/[C@@H](C)[C@H]1CCC2C3CC=C4C[C@@H](O)CC[C@]4(C)C3CC[C@@]21C)C(C)C (some centres not stated),Potency,[10],inactive
CC(=O)C1=C(O)[C@@H]2[C@H]3c4c[nH]c5cccc(c45)C[C@H]3C(C)(C)N2C1=O,Potency,[18],inactive
CC(C)[C@H](C)CC[C@@H](C)[C@H]1CC[C@H]2[C@@H]3CC=C4C[C@@H](O)CC[C@]4(C)[C@H]3CC[C@]12C,Potency,[10],inactive
COc1cc(OC)c(/C=C2/C(=O)Nc3ccccc32)c(OC)c1,Potency,[19],2.51 µM (active)
same,Potency,[20],inactive
same,outcome,[21],inactive
same,Potency,[22],12.6 µM (active)
same,Potency,[23],11.2 µM (active)
same,Potency,[24],12.6 µM (active) and inactive
same,Potency,[25],31.6 µM (active)
same,outcome,[26],inactive
same,Potency,[27],16.4 µM (active)
same,outcome,[28],inactive
same,outcome,[29],inactive
CN(CC(=O)O)C(=N)N,Potency,[10],inactive
CN1[C@@H]2CC(O)C[C@H]1[C@@H]1O[C@@H]12 (some centres not stated),Potency,[18],inactive
same,Potency,[30],inactive
same,Z-AUC,[31],0.552 (inactive)
same,Z-AUC,[31]; measured here: PEO1 parental Z-AUC,0.772
same,Z-AUC,[31]; measured here: PEO4 Z-AUC,1.01
CCCCOC(=O)c1ccnc2cc(C(OCCN3CCCCC3)c3ccccc3C)sc12 (configuration not stated),Potency,[18],inactive
C=CCN1CC[C@]2(C)c3cc(O)ccc3CC1[C@@H]2C,Potency,[18],inactive
O=c1c(O[C@@H]2O[C@H](CO)[C@H](O)[C@H](O)[C@H]2O)c(-c2ccc(O)c(O)c2)oc2cc(O)cc(O)c12,Potency,[10],inactive
